PubChem BioAssay AID924 (National Center for Advancing Translational Sciences (NCATS), 2007)
Where “and” joins values, the source holds several entries; their conditions need not be identical. Equal entries are not always repeated. The whole screen tested about 130,000 compounds, of which about 1,200 (0.92%) were called active. About 3% were inconclusive and are not listed. What follows is part of a selection rich in actives, with near analogues and random picks from the rest. Values without a mark were called inactive. Calls follow the shape of the dose curve; as a rule, active = well fitted cell-killing curve with a large enough effect; inconclusive = small, poorly fitted or top-dose-only effect; inactive = no such curve, though single readings can be large or run the other way.

Test: qHTS Screen for Compounds that Selectively Target Cancer Cells with p53 Mutations: Cytotoxicity of p53ts Cells at the Permissive Temperature; also: nearly all actives have a fitted effect of over 55% in size;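 as to activity change, negative = cytotoxicity: 0% = DMSO and -100% = full killing by reference compound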
Conditions: H1299-p53A138V at 32C, ATP luminescence viability, 24 h; series mostly up to 46.1 µM; activity change, negative = cytotoxicity: at the top concentration
Source text: NIH Chemical Genomics Center [NCGC] NIH Molecular Libraries Screening Centers Network [MLSCN] MLSCN Grant: 1 X01 MH079844-01 Assay Submitter (PI): Dr. SUN, YI, University of Michigan NCGC Assay Overview: Synthetic Lethal Screen for Compounds to Kill Cancer Cells with p53 Mutation. Tumor suppressor gene p53 serves as a major cellular barrier against tumorigenesis. […] The goal of this screening is to identify small molecule probes that selectively kill cancer cells with mutations in p53. This screening was carried out using two lines of H1299 lung cancer cells. The H1299-p53 A138V line express a temperature sensitive p53 mutant (p53ts) in which the mutant p53 protein (A138V) is in the mutant confirmation when grown at 39C (the nonpermissive temperature) and in the wild type conformation when grown at 32C (the permissive temperature). A H1299-neo line (p53 null) grown at both 39C and 32C were used as counter-screens to filter out false positive associated with temperature shifting. The small molecular compounds that selectively target mutant p53-containing cancer cells were selected as candidate probes for further study. A cytotoxicity assay based on the measurement of ATP contents in cells was used in this screen. Concentration-responses of all the compounds in the library collection were determined in qHTS using the cell lines and temperature conditions as above.
NCGC Assay Protocol Summary: Both the H1299-p53A138V and H1299-neo cell lines were provided by Dr.Yi Sun, a PI at the University Michigan. The cells were maintained and cultured at 37C. The resuspended frozen cells were used to plate the cells in the 1536-well assay plates at a density of 600 cells per well in 5 ul medium. The assay plates with the cells were incubated at 37C for 16 to 30 hours before the experiments. The library compounds in DMSO solution were added to the cells in assay plates and incubated 24 hours at 39C (for mutant p53 conformation) or 32C (for normal p53 conformation as control). An ATP_lite assay kit (PerkinElmer) was used to determine the cell viability. Tomaxifen (100uM) was used as the positive control for cell killing. Data were normalized to the controls for basal activity (DMSO only) and 100% killing (100uM tamoxifen). AC50 values were determined from concentration-response data modeled with the standard Hill equation. P53 assay protocol: 1. Reagent; 5 uL H1299-p53A138V or H1299-neo cell cells/well 2. Time; overnight; 37C incubation 3. Compounds; 23 nL; 5.9 nM to 46 uM 4. Controls; 23 nL; Tamoxifen 100 uM 5. Time; 24 hr; 37C incubation 6. Reagent; 3 uL; ATP_Lite reagent 7. Time; 20 min; Room Temperature 8. Detection; Luminescence; Viewlux plate reader Keywords: p53, synthetic lethal, cancer, cell viability, cytotoxicity, H1299 cell line, luminescence, MLSMR, MLSCN, NIH Roadmap, qHTS, NCGC
Potency is read from the fitted curve at half-maximal effect.

Row | Structure (SMILES) | activity change, negative = cytotoxicity | Potency
1 | CCOc1ccc(-c2nnc(-c3ccco3)o2)cc1 |  | 10 µM (active)
2 | Cc1nnc(NC(=O)CSc2nc3c([nH]c4ccccc43)c(=O)n2-c2cccc(Cl)c2)s1 | -0.819% | 
3 | O=C(NCc1ccc2c(c1)CCN2C(=O)c1ccccc1)Nc1cc(F)ccc1F | 3.25% | 
4 | CC(=O)Nc1cccc(NC(=O)CSc2cn(CC(=O)N3CCCC3)c3ccccc23)c1 | -2.57% | 
5 | CCOc1ccc(NC(=O)Nc2cc(C)on2)cc1 | -22.8% | 
6 | CCOc1ccc(C(=O)c2cn(Cc3ccccc3OC)c3ccc(F)cc3c2=O)cc1 | 10.8% | 
7 | c1c2c(cc3sc(N4CCCCC4)nc13)OCCO2 |  | 1.26 µM (active)
8 | CCN(CC)S(=O)(=O)c1cccc(C(=O)Nc2ccccc2)c1 | -19.7% | 
9 | Cn1c(=NC(=O)CSCC(=O)N2CCCCC2)sc2ccccc21 | -9.54% | 
10 | COc1cccc(N2CC(NC(=O)/C=C\c3ccccc3)CC2=O)c1 (stereo not drawn) | -6.84% | 
11 | COC(=O)c1sc(NC(=O)c2ccc(OC)cc2OC)nc1C |  | 0.398 µM (active)
12 | Cc1ccc2nc(COc3cccc(NC(=O)Nc4ccc(C)c(Cl)c4)c3)cc(=O)n2c1 | 13.2% | 
13 | CCn1c(C)c(C)c2cc(C(=O)N3CCN(c4cccc(C)c4C)CC3)ccc21 | -5.04% | 
14 | COc1ccc(C(=O)Nc2nncs2)c(OC)c1 | -22% | 
15 | CC(C)(C)c1ccc(C(=O)NCC(c2ccc(Cl)cc2)N2CCOCC2)cc1 (stereo not drawn) | 16.9% | 
16 | COc1ccc(N2C(=O)CSC23C(=O)N(Cc2cccc(F)c2)c2ccccc23)cc1Cl (stereo not drawn) | 9.15% | 
17 | CCC1(C)CC(=O)c2c(ccc3oc(C(=O)Nc4ccc(C(C)=O)cc4)c(C)c23)O1 (stereo not drawn) | -8.14% | 
18 | Cc1ccc(S(=O)(=O)c2nc(-c3ccco3)oc2SCC(=O)Nc2ccc(F)cc2)cc1 | -9.87% | 
19 | COc1ccccc1CNC(=O)C(=O)NCC(c1cccs1)S(=O)(=O)c1cccs1 (stereo not drawn) | -2.8% | 
20 | Cc1nn2c3cc(N4CCOCC4)ccc3nc2c2ccccc12 |  | 2 µM (active)
21 | O=C(NC1CCCCC1)c1ccc(Cn2c(SCc3ccccc3)nc3cccnc32)cc1 | -24.1% | 

Row | Structure (SMILES) | activity change, negative = cytotoxicity | Potency
22 | O=C1N(Cc2ccccc2)c2ccc(Cl)cc2C1(O)c1c[nH]c2ccccc12 (stereo not drawn) | 4.69% | 
23 | CCc1ccccc1NC(=O)c1cccs1 | 10.4% | 
24 | CC(C)c1ccc(NC(=O)C2CCN(c3nc(-c4ccc(C(C)C)cc4)no3)CC2)cc1 | -16% | 
25 | CCc1ccc2oc(-c3ccc(C)c(NC(=O)/C=C/c4ccco4)c3)nc2c1 | -25.8% | 
26 | Cc1ccc(C(=O)Nc2ccc3[nH]c(=O)c(=O)[nH]c3c2)cc1 | -3.12% | 
27 | COc1ccc(-n2ncc3c(N4CCCc5ccccc54)ncnc32)cc1 |  | 10 µM (active)
28 | CCOc1ccccc1C(=O)NCC(c1ccc(N(C)C)cc1)N1CCCC1 (stereo not drawn) | -11.6% | 
29 | O=C(CN1C(=O)c2cccnc2Oc2ccc(Cl)cc21)NCCc1ccccc1 | -3.47% | 
30 | CCC(CC)c1nn2cc(-c3ccccc3)nc2s1 |  | 5.01 µM (active)
31 | CCc1ccc2oc(-c3ccc(N)cc3)nc2c1 |  | 7.94 µM (active)
32 | COc1ccc(OC)c(-c2noc(N3CCN(c4cc(Cl)ccc4C)CC3)n2)c1 | -5.9% | 
33 | CCc1ccc2ncc3c(-c4ccc(C)cc4)nn(CC(=O)NCc4ccccc4)c3c2c1 | -5.08% | 
34 | O=C(Cn1nnc(-c2ccccc2)n1)NCc1ccccc1 | 0.275% | 
35 | Cc1ccc(NC(=O)CSc2nc3c([nH]c4ccccc43)c(=O)n2-c2ccccc2)c(C)c1 | -0.407% | 
36 | COc1ccc(-c2nc(-c3ccccc3)no2)c(OC)c1 |  | 5.01 µM (active)
37 | Fc1ccc2nc(N3CCCCC3)sc2c1 | -9.36% | 
38 | COc1ccc(-c2onc(C)c2C)cc1S(=O)(=O)NCC1CCN(Cc2cccc(F)c2)CC1 | 8.75% | 
39 | O=C(Nc1nc2c(s1)CCCC2)c1ccccc1F |  | 7.94 µM (active)
40 | c1ccc2[nH]c(NCCN3CCOCC3)nc2c1 | -0.862% | 
41 | CC(C)Sc1oc(-c2cccs2)nc1S(=O)(=O)c1ccc(Cl)cc1 | 7.99% | 
42 | Cc1nc2ccccc2n1C(=O)N1CCOCC1 | -6.66% | 

Row | Structure (SMILES) | activity change, negative = cytotoxicity | Potency
43 | COc1ccc2nc(Nc3nc4cc5c(cc4s3)OCCO5)sc2c1 | -17.9% | 
44 | Cc1c(C(=O)NCc2ccccc2Br)oc2ccc3c(c12)C(=O)CC(C)(C)O3 |  | 12.6 µM (active)
45 | CC(=O)Nc1ccc(NC(=O)c2cc3sccc3n2Cc2ccc(F)cc2)cc1 | -24.9% | 
46 | CCCCOc1ccc(NC(=O)c2cc3c(n(-c4ccc(Cl)cc4)c2=O)CCCC3=O)cc1 | -1.65% | 
47 | Cn1c(=O)c(C(=O)O)nn(-c2ccccc2)c1=O | -8.15% | 
48 | O=C(Cn1c(=O)sc2ccccc21)Nc1nc2c(s1)CCCC2 | -2.62% | 
49 | COc1cc(NC(=O)C2CCN(c3cnccn3)CC2)cc(OC)c1 | 4.51% | 
50 | O=C(CSc1nnc(CNC(=O)c2ccccc2)n1-c1ccc(F)cc1)Nc1ccccc1F | 2.75% | 
51 | C/C(=C\C(=O)c1ccccc1)Nc1cccc(O)c1 |  | 10 µM (active)
52 | NS(=O)(=O)c1ccc(CCNC(=O)CCCCCn2c(=O)[nH]c3ccccc3c2=O)cc1 | 5.53% | 
53 | COc1ccc(-c2cc3ccc(OCc4nn[nH]n4)cc3oc2=O)cc1 |  | 10 µM (active)
54 | COc1ccc(-c2nc3sc(CCNS(=O)(=O)c4ccc(F)c(C)c4)c(C)n3n2)cc1 | -7.31% | 
55 | CCN(CCCCOC(=O)c1ccc(OC)c(OC)c1)C(C)Cc1ccc(OC)cc1 (stereo not drawn) | -4.52% | 
56 | CC1CCc2noc(NC(=O)c3ccc([N+](=O)[O-])cc3)c2C1 (stereo not drawn) | 2.83% | 
57 | O=C(NCc1ccc(F)cc1)c1ccc(Cn2c(SCc3ccc(F)cc3)nc3cccnc32)cc1 | -25.6% | 
58 | COc1ccc(-n2c(=O)c3c(c4cc(OC)ccc4n3C)n(Cc3cccc(C)c3)c2=O)cc1 | -4.55% | 
59 | COc1ccc(/C=C/NC(=O)Cc2ccc(OC)c(OC)c2)cc1 | -5.23% [at 9.22 µM] and 5.05% [at 9.22 µM] | 
60 | O=C(NCCc1ccc(Cl)cc1)c1ccc2nc(CCc3ccccc3)oc2c1 | 0.682% | 
61 | Cc1cccc(N2CCN(C(=O)CCn3c(=O)c4cccn4c4cccnc43)CC2C)c1 (stereo not drawn) | 3.1% | 
62 | CCOc1ccccc1NC(=O)CN1CCCN(Cc2cccc(Cl)c2)S1(=O)=O | 8.18% | 
63 | COc1ccc2c(c1)CCc1c(C(=O)Nc3cc(C)ccc3O)noc1-2 | -26.6% | 
